MazF activator: MazEF (E. coli) toxin RNase activation; AID 504720; activation, % at 20 µM; 350,000 compounds, 0.32% hits; P0AE70; FAM/BHQ RNA-DNA oligo cleavage fluorescence, 5 h; in the data active = activation above about 50%
Bead autofluor: flagged as autofluorescent in microsphere protease counterscreen; compound autofluorescence counterscreen, microsphere flow cytometry; hits give high values; fluorescence intensity (concentration not given with the values); 360,000 compounds, 3.1% hits; AID 624483; in the data active = fluorescence intensity above about 16000; inconclusive = no clear call, values can overlap the other calls
BoNT F protease: inhibitors of Botulinum neurotoxin F light chain protease | inhibition, % at 10 µM | 360,000 compounds, 0.22% hits | AID 588497 | Multiplex microsphere protease cleavage assay, flow cytometry; in the data active = inhibition above about 35%, passing the limit was not always enough; inconclusive = no clear call, values can overlap the other calls; note: plate controls were buffer without enzyme for full effect and enzyme alone for no effect
Anthrax LF inh2: anthrax lethal factor protease inhibition. P15917. multiplex microsphere protease cleavage assay, LF. inhibition, % at 10 µM. 360,000 compounds, 0.12% hits; note: plate controls were buffer without enzyme for full effect and enzyme alone for no effect
Target sequence (P15917 whole entry, looked up): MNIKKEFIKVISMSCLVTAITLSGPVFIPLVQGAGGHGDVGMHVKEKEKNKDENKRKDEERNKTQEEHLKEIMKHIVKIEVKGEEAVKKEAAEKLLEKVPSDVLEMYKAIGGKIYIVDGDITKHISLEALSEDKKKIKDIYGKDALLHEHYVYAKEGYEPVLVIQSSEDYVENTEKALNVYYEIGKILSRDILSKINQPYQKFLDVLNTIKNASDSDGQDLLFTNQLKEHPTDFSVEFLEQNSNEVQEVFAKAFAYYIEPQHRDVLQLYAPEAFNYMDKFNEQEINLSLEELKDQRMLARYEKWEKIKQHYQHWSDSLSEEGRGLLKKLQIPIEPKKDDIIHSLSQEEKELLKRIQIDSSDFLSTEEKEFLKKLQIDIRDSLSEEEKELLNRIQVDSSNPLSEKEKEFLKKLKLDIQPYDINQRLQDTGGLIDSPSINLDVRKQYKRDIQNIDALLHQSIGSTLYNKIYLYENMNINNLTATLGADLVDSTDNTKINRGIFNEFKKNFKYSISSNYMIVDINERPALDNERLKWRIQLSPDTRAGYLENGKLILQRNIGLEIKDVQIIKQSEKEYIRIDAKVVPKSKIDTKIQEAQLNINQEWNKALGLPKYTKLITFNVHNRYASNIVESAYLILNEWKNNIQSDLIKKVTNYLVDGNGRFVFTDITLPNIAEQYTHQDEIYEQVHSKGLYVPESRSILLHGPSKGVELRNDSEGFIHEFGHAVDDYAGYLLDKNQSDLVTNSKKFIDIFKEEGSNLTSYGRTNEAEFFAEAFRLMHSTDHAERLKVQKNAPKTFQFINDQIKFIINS
VHR inh abs: DUSP3 (human) phosphatase inhibition. P51452. recombinant VHR phosphatase, pNPP absorbance. inhibition, % at 13.3 µM. 290,000 compounds, 0.52% hits; in the data active = inhibition above about 50%
BoNT A protease: BoNT A light chain protease inhibition. multiplex microsphere protease substrate cleavage, flow cytometry. inhibition, % at 10 µM. 360,000 compounds, 0.17% hits. AID 588499; note: plate controls were buffer without enzyme for full effect and enzyme alone for no effect
Numbers without * were called inactive; ? = inconclusive; . = no result shown. The list is not random: actives were taken first. Their share in the collection is about 4%. Cut-off read from the data, not from the text of the source, unless noted: active = inhibition above about 30%; inconclusive = no clear call, values can overlap the other calls; inactive = below that.

SMILES	MazF activator	Bead autofluor	BoNT F protease	Anthrax LF inh2	VHR inh abs	BoNT A protease
O=C(O)/C(=C\c1ccco1)NC(=O)c1cccc2ccccc12	-1	20299*	10	-1	16	8
COc1ccc(/C=C2\SC(=O)N(CC(=O)NC3C=CS(=O)(=O)C3)C2=O)cc1 (centres undefined)	-3	5262	2	0	-4	2
Cc1c(C(=O)NC(C)C)sc2ncn(CC(=O)N3CCC(C)CC3)c(=O)c12	5	19793*	2	-8	13	2
CCN1CCN(C(=O)c2ccc3c(c2)N(Cc2ccc(C)cc2)CCS3)CC1	6	5772	2	-2	9	-1
CC(C)(C)NC(=O)CN(Cc1cccs1)C(=O)CNS(=O)(=O)c1ccc(F)cc1	6	3144	-4	0	4	0
CCOC(=O)c1c(-c2cccs2)csc1NC(=O)c1ccco1	0	4706	2	-5	40	-2
Cc1ccc(CN2CCCN(Cc3c(F)cccc3Cl)S2(=O)=O)cc1	-7	2925	15	5	10	1
CCOc1ccccc1-n1c(SCC(=O)N2CCCC2)nnc1-c1ccc(O)cc1	-11	10502	-1	0	39	-1
Cc1cc(C(=O)CSc2nnnn2C)c(C)n1CCc1ccc(Cl)cc1	-10	3241	-11	-1	8	0
CCCc1cc(=O)oc2c(C)c(OC(C)C(=O)NCCN3CCOCC3)ccc12 (centres undefined)	13	6264	-8	-2	-9	-1
CCOc1ccc(OCC)c(NC(=O)C2CCN(c3ncccn3)CC2)c1	-2	22945*	-7	-2	20	?
CCC1CCCCN1c1nc(-c2cccc(OC)c2O)nc2ccccc12 (centres undefined)	3	16896*	-4	-6	-18	-3
Cc1onc(-c2ccccc2Cl)c1C(=O)N1CCN(c2ccccc2)CC1	0	22146*	2	-4	6	?
CCOC(=O)COc1ccccc1/C=C1\NC(=O)NC1=O	5	4868	0	2	8	0
CN1C(=CC=C2C=C(I)C(=O)C(I)=C2)C(C)(C)c2ccccc21	-672	3157	19	55*	20	101*
COc1ccccc1NC(=O)Cc1noc(CSc2nnc(C)s2)n1	0	22803*	-1	-1	11	0
COc1ccc(Sc2ccc(-c3nc4cnccn4c3NC3CCCCC3)cc2OC)cc1	-11	4907	-10	-3	.	0
O=C(c1cc(-c2cccs2)nc2ccccc12)N1CCN(S(=O)(=O)c2cccc(F)c2)CC1	-4	2328	3	-6	10	0
Cc1cccc(-c2nc(CS(=O)CC(=O)NC3CCCCC3)c(C)o2)c1 (centres undefined)	1	5183	-1	1	13	0
CCC(C)[C@H](NC(=O)Nc1ccc2c(c1)OCCO2)C(=O)O (some centres undefined)	6	8933	-1	-5	19	0
O/C(=C\c1nc2ccccc2nc1/C=C(\O)c1ccccc1)c1ccccc1	-144	4056	12	30*	25	67*
O=S(=O)(N/N=C/c1ccc2c(c1)OCCO2)c1ccccc1	-19	22257*	1	-1	7	0
O=[N+]([O-])c1ccc(NN=Cc2cccc3ccccc23)nc1	123*	4084	-4	2	.	2
OCCN(Cc1ccccc1)Cc1ccccc1O	-20	3502	-1	-4	14	1
CN(C)c1ccc(NC(=O)c2sc(SCC(=O)Nc3nccs3)nc2N)cc1	20	23476*	-5	-3	-10	-1
SMILES	MazF activator	Bead autofluor	BoNT F protease	Anthrax LF inh2	VHR inh abs	BoNT A protease
Cc1ccc(C(=O)NC2CC(C)(C)NC(C)(C)C2)cc1Cl	8	3135	?	3	-9	-7
CCCCOC(=O)n1c(SCC(=O)N(CC)CC)nc2ccccc21	0	24831*	-7	-12	-10	-5
O=Cc1ccccc1Oc1nc(N2CCOCC2)nc(N2CCOCC2)n1	-3	2212	-7	-1	18	0
C/C(=N/NC(=O)C1CC1(c1ccccc1)c1ccccc1)c1ccco1 (centres undefined)	2	8283	-6	-4	20	-2
CCCCN1C(=O)C(NC(C)=O)c2ccccc21 (centres undefined)	7	4213	0	-4	-1	0
CCOc1cc(/C=N/NC(=O)C(=O)N/N=C/c2ccc(O)c(OCC)c2)ccc1O	2	3870	1	-1	19	-2
COc1ccc(C(=O)NC(=S)N(Cc2ccccc2)Cc2ccccc2)cc1	0	16570*	-2	-6	13	0
CC1CN(C(=S)NC2CCCC2)CC(C)O1 (centres undefined)	5	4709	0	-8	27	-3
CCOC(=O)Cn1c(=O)c(-c2ccccc2NCc2ccccc2)nc2ccccc21	61*	10340	-4	-7	.	-1
O=C(CN1CCN(Cc2ccccc2)C1=O)NCCCN1CCOCC1	7	5999	-1	-2	50*	0
O=C(CSc1nnc(-c2cccc(Cl)c2)o1)Nc1ccc2c(c1)OCCO2	0	22299*	-1	-5	-18	?
Cc1ccc(Cc2nnc3n(-c4ccccc4)nc(C(=O)c4ccccc4)n3c2=O)cc1	-3	21560*	-5	-1	9	-3
NNC(=O)c1nn(-c2ccc(Cl)cc2)ccc1=O	7	23538*	-4	-2	17	?
COc1cc(NC(=O)CSc2nnc(-c3cc(C)on3)o2)cc(OC)c1	10	6378	-5	-1	-8	-2
Cc1ccc(N2CN(Cc3cccnc3)CNC2=S)c(C)c1	0	2753	-1	-1	21	0
CCOc1ccc(NC(=O)CCNS(=O)(=O)c2ccc3c(c2)CCC(=O)N3)cc1	5	2176	0	-2	-6	0
COc1cccc(NC(=S)NCc2ccc3c(c2)cc(C)n3C)c1	3	2002	-121	-84	2	54*
ONC(=Nc1ccccc1)c1ccc(Cl)cc1	6	21077*	4	-1	-4	2
CCn1c(SCc2cccc(C)c2)nnc1-c1ccccc1	-3	23697*	-2	-1	7	?
O=C(O)CCN1C(=O)/C(=C\c2cccc(Oc3ccccc3)c2)SC1=S	-3	3732	?	4	7	1
Cc1nn(-c2ccccc2)c(C)c1C(=O)Nc1nnc(-c2ccco2)o1	1	20671*	0	0	17	0
C=CCn1c(SCc2nc3ccccc3[nH]2)nnc1-c1ccccn1	-3	18300*	6	-4	2	?
CCCc1nnc(NC(=O)CCC(=O)NCc2ccccc2OC)s1	-3	22157*	0	-2	14	0
O=C(NCC1CCCO1)C1CCCN(S(=O)(=O)c2ccc(Cl)cc2)C1 (centres undefined)	4	4979	-2	4	50*	1
O=C(CSc1nnc(CNC(=O)c2ccco2)o1)Nc1ccc(F)cc1F	9	5732	-3	-1	52*	-1

Source: PubChem (several laboratories)
